{
  "source": "PubChem BioAssay AID463173",
  "about": "(ICCB-Longwood Screening Facility, Harvard Medical School, 2010)",
  "note": "Out of some 52,000 compounds screened, about 1,700 (3.3%) were called active. Rule as the data show it: active = survival mostly below about 52% (no sharp cut-off); inactive = mostly above about 56%. Many of the other results were omitted from the sample, so actives are more common in it than they were.",
  "data": [
    {"test_system": "Wild type", "assay": "S. aureus survival, RN4220 and DeltatarO strains – OD600, teichoic acid synthesis inhibitors, primary screen (AID 463173)", "conditions": "S. aureus RN4220 wild type/DeltatarO growth, OD600, 18 h, active compounds read low, screened at 18.75 µg/mL (by protocol)", "values": [
      {"smiles": "CCC(C)NC(=O)C1CCN(C(=O)c2ccc(-n3ccc4ccccc43)s2)CC1", "note": "(stereo not drawn)", "survival": "55% (inactive)"},
      {"smiles": "CC(C)(C)C1CCc2c(sc(NC(=O)c3ccccc3F)c2C(=O)N2CCCCC2)C1", "note": "(stereo not drawn)", "survival": "-3% (active)"},
      {"smiles": "CCc1nn(CC(=O)NC2CC2)c(=O)c2cc3ccccc3n12", "survival": "121% (inactive)"},
      {"smiles": "COc1ccc(NC(=O)C2CCCN(S(=O)(=O)c3c(C)[nH]c(=O)[nH]c3=O)C2)cc1OC", "note": "(stereo not drawn)", "survival": "130% (inactive)"},
      {"smiles": "COc1cccc(Nc2nc3ccccc3c3nncn23)c1", "survival": "84% (inactive)"},
      {"smiles": "CC1CCN(C(=O)CSc2nc3c([nH]c4ccccc43)c(=O)n2-c2ccccc2)CC1", "survival": "83% (inactive)"},
      {"smiles": "N#Cc1ccccc1NC(=O)C(=O)NCCc1csc2nc(-c3cccc(F)c3)nn12", "survival": "81% (inactive)"},
      {"smiles": "COc1cccc(-n2c(C)nc3c(cnn3-c3ccc(C)c(C)c3)c2=O)c1", "survival": "54% (inactive)"},
      {"smiles": "O=C(NCc1ccncc1)C1CCN(C(=O)c2cccc(Cl)c2)CC1", "survival": "111% (inactive)"},
      {"smiles": "COc1ccc(NC(=O)N2CCN(S(=O)(=O)c3ccc4c(ccn4C)c3)CC2)c(OC)c1", "survival": "87% (inactive)"},
      {"smiles": "O=C(CCn1nnc(-c2cccs2)n1)NC1CCCCC1", "survival": "115% (inactive)"},
      {"smiles": "Cc1cccc(C)c1OCCn1c(C2CC(=O)N(c3cccc(Cl)c3)C2)nc2ccccc21", "note": "(stereo not drawn)", "survival": "84% (inactive)"},
      {"smiles": "Cc1ccc2c(c1)sc1nc(-c3cc4ccccc4oc3=O)cn12", "survival": "76% (inactive)"},
      {"smiles": "COc1ccc(-c2nnc(SCC(=O)NCCC(C)C)nc2-c2ccc(OC)c(OC)c2)cc1OC", "survival": "71% (inactive)"},
      {"smiles": "CCCCOc1ccc(Cn2c(=O)oc3ccc(C)cc32)cc1", "survival": "58% (inactive)"},
      {"smiles": "CCc1cccc(NC(=O)CCNS(=O)(=O)c2ccc3c(c2)CCN3C(C)=O)c1", "survival": "76% (inactive)"},
      {"smiles": "Cc1ccc(Cn2c(-c3ccccc3)nc3ccccc32)cc1", "survival": "8% (active)"},
      {"smiles": "CCC1CN(C(=O)N2CCC(C(=O)NCCCc3ccccc3)CC2)c2cc(C)ccc2O1", "note": "(stereo not drawn)", "survival": "79% (inactive)"},
      {"smiles": "Cc1ccc(SCc2nc(-c3ccc(C(=O)NCCc4ccc(Cl)cc4)cc3)oc2C)cc1", "survival": "-4% (active)"},
      {"smiles": "CCC(C)NC(=O)c1cccc(NC(=O)c2nsc3ccccc23)c1", "note": "(stereo not drawn)", "survival": "76% (inactive)"},
      {"smiles": "COc1ccc(CC(=O)N2CC(=O)Nc3ccc(Br)cc3C2c2ccc(F)cc2)cc1", "note": "(stereo not drawn)", "survival": "64% (inactive)"},
      {"smiles": "Cc1ccc(NC(=O)c2cccc(NC(=O)N3CCSc4ncccc43)c2)cc1F", "survival": "92% (inactive)"},
      {"smiles": "CC(C)CCNC(=O)Cn1cc(S(=O)(=O)Cc2ccc(F)cc2)c2ccccc21", "survival": "91% (inactive)"},
      {"smiles": "Cc1nn(S(=O)(=O)c2ccc(F)cc2)c(C)c1S(=O)(=O)N1CCCCC1", "survival": "71% (inactive)"},
      {"smiles": "CC1CCN(S(=O)(=O)c2ccc3c(ccc(=O)n3CC(=O)NCc3ccc(Cl)cc3)c2)CC1", "survival": "59% (inactive)"},
      {"smiles": "COC(=O)CNC(c1ccccc1)c1cc(Br)ccc1NC(=O)c1ccccc1", "note": "(stereo not drawn)", "survival": "62% (inactive)"},
      {"smiles": "Cc1cc(C(=O)NCc2ccccc2C)c2c(C)nn(-c3cccc(F)c3)c2n1", "survival": "76% (inactive)"},
      {"smiles": "CCN(c1ccc(C)cc1C)S(=O)(=O)c1nnc(NC(=O)c2ccc(F)cc2)s1", "survival": "20% (inactive)"},
      {"smiles": "CCOc1ccc(NC(=O)Cn2c(=O)n(Cc3ccc(C(=O)NCc4ccc5c(c4)OCO5)cc3)c(=O)c3ccccc32)cc1", "survival": "98% (inactive)"},
      {"smiles": "CC1CCN(S(=O)(=O)c2ccc3c(c2)oc(=O)n3CC(=O)O)CC1", "survival": "-3% (active)"},
      {"smiles": "CCOc1cc(C(=O)Nc2ccc(-c3nnc4n3CCCCC4)cc2)cc(OCC)c1OCC", "survival": "88% (inactive)"},
      {"smiles": "COc1cccc(C(=O)Nc2cc(-c3ccccc3)nn2-c2ccccc2)c1", "survival": "69% (inactive)"},
      {"smiles": "COc1cccc(CNC(=O)CCn2c(=O)c3cccn3c3cccnc32)c1", "survival": "87% (inactive)"},
      {"smiles": "Cc1ccccc1-c1nc(CS(=O)CC(=O)N2CCN(c3cc(Cl)ccc3C)CC2)c(C)o1", "note": "(stereo not drawn)", "survival": "10% (active)"},
      {"smiles": "CCCCNc1nc2c(-c3cccc(Br)c3)nnn2c2ccccc12", "survival": "92% (inactive)"},
      {"smiles": "Cc1cc(-c2ccc(S(=O)(=O)N3CCN(c4ccc(Cl)cc4)CC3)s2)on1", "survival": "136% (inactive)"},
      {"smiles": "CCOC(=O)c1cc(-c2ccccc2)n(-c2cccc(C(=O)Nc3cccc(C(C)=O)c3)c2)c1C", "survival": "70% (inactive)"},
      {"smiles": "COc1ccc(CNS(=O)(=O)c2ccc(-c3cc(C(F)(F)F)on3)s2)cc1OC", "survival": "133% (inactive)"},
      {"smiles": "Cc1ccc(C)c(N2CCN(C(=O)Cn3cnc4nc5c(cc4c3=O)CCCC5)CC2)c1", "survival": "76% (inactive)"},
      {"smiles": "CCc1ccc(C(=O)CC2(O)C(=O)N(CCc3ccccc3)c3ccc(Br)cc32)cc1", "note": "(stereo not drawn)", "survival": "36% (inactive)"},
      {"smiles": "CCc1ccccc1N(CC)C(=O)c1cc2c(s1)-c1ccccc1OC2", "survival": "9% (active)"},
      {"smiles": "CCC(CO)Nc1ncnc2c1cnn2-c1ccc(C)cc1", "note": "(stereo not drawn)", "survival": "-6% (active)"},
      {"smiles": "CC1CCN(c2oc(-c3cccs3)nc2S(=O)(=O)c2ccccc2)CC1", "survival": "24% (inactive)"},
      {"smiles": "Cc1oc2c(c(C)cc3oc(=O)c(CC(=O)NCCc4ccccc4)c(C)c32)c1C", "survival": "112% (inactive)"},
      {"smiles": "O=C(CSc1nc2c([nH]c3ccccc32)c(=O)n1-c1ccccc1)N1CCc2ccccc21", "survival": "73% (inactive)"},
      {"smiles": "Clc1ncnc2sc3c(c12)CCCC3", "survival": "108% (inactive)"},
      {"smiles": "CCCCNc1cc(NC2CCCCC2)c2c3c(onc13)-c1ccccc1C2=O", "survival": "117% (inactive)"},
      {"smiles": "CC1CCCN(c2nc3c(-c4ccc(Cl)cc4)nnn3c3ccccc23)C1", "note": "(stereo not drawn)", "survival": "83% (inactive)"},
      {"smiles": "Cc1cc(C)cc(NC(=O)c2cc(S(=O)(=O)NCCC3=CCCCC3)ccc2F)c1", "survival": "80% (inactive)"},
      {"smiles": "COc1ccc2c(c1)c1c(c(=O)n(Cc3ccccc3)c(=O)n1Cc1ccccc1Cl)n2C", "survival": "84% (inactive)"},
      {"smiles": "COc1ccccc1OCCn1c(NC(=O)c2ccc(Cl)cc2)nc2ccccc21", "survival": "80% (inactive)"},
      {"smiles": "CCOCN(C(=O)Cn1c(CC(C)C)nc2ccccc21)c1c(C)cccc1CC", "survival": "5% (active)"},
      {"smiles": "Cc1ccc(-c2cc(C(=O)Oc3ccc(C#N)cc3)no2)cc1", "survival": "88% (inactive)"},
      {"smiles": "O=C(Nc1ccc(OC(F)(F)F)cc1)c1cc(-c2ccc(Cl)cc2)on1", "survival": "105% (inactive)"},
      {"smiles": "COc1ccc(NS(=O)(=O)c2ccc3[nH]c4c(c3c2)CCCC4)c(OC)c1", "survival": "99% (inactive)"},
      {"smiles": "Cc1nn(C(C)(C)C)c(OC(=O)C(C)(C)C)c1Sc1ccccc1", "survival": "-9% (active)"},
      {"smiles": "Cc1ccccc1OC(=O)c1cc(-c2ccc3c(c2)OCCO3)on1", "survival": "-6% (active)"},
      {"smiles": "O=c1[nH]c2ccccc2c(O)c1-c1nc2ccccc2c(=O)[nH]1", "survival": "109% (inactive)"},
      {"smiles": "Cc1oc2ncn(CC(C)C)c(=O)c2c1C(=O)Nc1cccc(C(F)(F)F)c1", "survival": "-3% (active)"},
      {"smiles": "Cc1c(Cl)cccc1-n1ncc(C(=O)N2CCN(C)CC2)c1C1CCN(C(=O)OC(C)(C)C)CC1", "survival": "87% (inactive)"},
      {"smiles": "CCOc1cc(CNC(=O)CSc2n[nH]c(-c3ccccc3)n2)cc(OCC)c1OCC", "survival": "131% (inactive)"},
      {"smiles": "CC(=O)NCCNc1nc2c(S(=O)(=O)c3ccc(C)c(C)c3)nnn2c2ccc(Cl)cc12", "survival": "80% (inactive)"},
      {"smiles": "CCCCSc1nnc2n(-c3cccc(C)c3)c(=O)c3c4c(sc3n12)CCCC4", "survival": "-1% (active)"}
    ]}
  ]
}
